The list is not random: actives were taken first. Their share in the collection is about 3.8%.
HepG2 tox-1: counter-screen for TGF-b inhibitors: cytotoxicity in HepG2 cells | HepG2 CAGA-GFP viability, ATP luminescence, 18 h | Potency, µM (titrated, usually from 46.1 µM), for the others: at the highest dose activity change, negative = cytotoxicity, usual class: cytotoxic | actives 0.76% (n = 410,000) | AID 588856
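CellTiter-Glo luminescence gave cytotoxicity after 18 hours at 37 degrees C. The cells were HepG2 CAGA-GFP in 1% FBS DMEM, stimulated with 500 pg/mL TGF-beta after compound addition. %Activity was normalised to no-cell wells (complete cell-killing) and DMSO (no toxicity), and curves were fitted and classified.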
HT1080 IDH1KD tx: HT-1080 IDH1 knockdown cell toxicity (counter line); actives 2% (n = 360,000); AID 686971; HT-1080 IDH1 knockdown viability, ATP luminescence, 48 h; Potency, µM (highest dose often 46.1 µM), for inactives: at the highest dose activity, negative = toxicity, usual class: cytotoxic;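 also: 0% = DMSO wells and -100% = cell-free medium wells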
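% activity derives from luminescence (CellTiter-Glo), normalised to DMSO and no-cell wells. HT-1080-IDH1KD cells, 750/well, had 48 h compound exposure at 37 °C.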
ATXN viability: cell viability loss in ATXN counter-screen. S2 cells (HEK-293 line with an ATXN2-luciferase reporter) viability, CellTiter-Fluor protease fluorescence, 24 h. Potency, µM (titrated, usually from 56.7 µM), actives largely listed as cytotoxic. actives 0.49% (n = 400,000). AID 651635; also: nearly all actives have a fitted effect of over 40% in size
HT1080NT lethal: kills 2HG-producing HT-1080-NT fibrosarcoma cells; HT-1080-NT fibrosarcoma viability, CellTiter-Glo ATP luminescence, 48 h; Potency, µM (titrated, usually from 46.1 µM), for the others: at the highest dose activity, negative = less viability, hits mostly cytotoxic; actives 1.6% (n = 360,000); AID 686970;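 also: NT is the 2HG producing partner of a matched IDH1 knockdown line; 0% = DMSO-treated cells and -100% = media-only wells without cells; nearly all actives have a fitted effect of over 55% in size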
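Fibrosarcoma NT cells, 750 per well in 5% FBS RPMI, were exposed to compound for 48 hours. Viability: CellTiter-Glo luminescence.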
TGFb inhibitor: inhibitors of TGF-b signaling | HepG2 CAGA-GFP TGF-b/SMAD3 reporter, GFP fluorescence, 18 h; TGF-beta stimulated, 500 pg/mL final | Potency, µM (titrated, usually from 46.1 µM), inactives show at the highest dose activity, negative = inhibition, usual class: inhibitors | actives 1.2% (n = 410,000) | AID 588855; also: % is scaled to controls: 0 for no effect and ±100 for the full control effect; nearly all actives have a fitted effect of over 65% in size
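HEPG2 CAGA-GFP cells (1000/well, DMEM with 1% FBS) were pre-incubated 2 h at 37 degrees C, given compound by pin tool, then stimulated with TGF-beta at 500 pg/mL final for 18 h before per-cell GFP fluorescence imaging.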
ATXN2 expr inh: inhibitors of ATXN2 expression; Potency, µM (highest dose often 57 µM), for the others: at the top dose activity change, negative = inhibition, hits mostly inhibitors; actives 0.72% (n = 360,000); HEK-293 ATXN2-luciferase reporter, luminescence, 24 h; also: % is scaled to controls: 0 for no effect and ±100 for the full control effect; nearly all actives have a fitted effect of over 55% in size
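qHTS (up to 57 uM final) was run with 24 h compound exposure of reporter cells at 37 °C. Each well was multiplexed: SteadyGlo luminescence measured ATXN2-luciferase expression after a fluorogenic Gly-Phe-AFC viability readout (25 uM final).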
TGFb confirm: confirmation of TGF-b signaling inhibitors in HepG2 reporter cells | actives 63% (n = 1,600) | AID 720534 | HepG2 CAGA-GFP TGF-b reporter, GFP fluorescence, 18 h; cells stimulated with TGF-beta, 500 pg/mL | shares compounds with TGFb inhibitor | Potency, µM (highest dose often 46.1 µM), for inactives: top-dose activity, negative = inhibition, actives largely listed as inhibitors; also: % is scaled to controls: 0 for no effect and ±100 for the full control effect; nearly all actives have a fitted effect of over 65% in size
HepG2 tox-2: counter-screen for TGF-b inhibitors: cytotoxicity in HepG2 cells. HepG2 CAGA-GFP viability, ATP luminescence, 18 h; cells stimulated with TGF-beta, 500 pg/mL. Potency, µM (series often up to 46.1 µM), for the others: at the highest dose activity, negative = cytotoxicity, actives largely listed as inhibitors. actives 27% (n = 1,600). shares compounds with TGFb inhibitor; also: % is scaled to controls: 0 for no effect and ±100 for the full control effect; nearly all actives have a fitted effect of over 70% in size
CCL64 TGFb inh: TGF-b inhibition, CCL64 orthogonal assay; shares compounds with TGFb inhibitor; CCL64 CAGA-GFP reporter, TGF-b stimulated, GFP fluorescence, 18 h; Potency, µM (highest dose often 46.1 µM), for inactives: top-dose activity, negative = inhibition, hits mostly inhibitors; actives 41% (n = 1,600); also: nearly all actives have a fitted effect of over 65% in size
COP TGFb inh: validation of TGF-b inhibitors in HepG2 COP promoter reporter. Potency, µM (top dose mostly 46.1 µM), inactives show top-dose activity, negative = inhibition, usual class: inhibitors. HepG2 COP-GFP TGF-b reporter, GFP fluorescence, 18 h; cells stimulated by added recombinant TGF-beta. shares compounds with TGFb inhibitor. actives 3% (n = 1,600); also: nearly all actives have a fitted effect of over 70% in size
* = called active by the depositor; i = inactive; ? = inconclusive; . = no result given; [ ] = dose if it differs, or a comment. Calls follow the shape of the dose curve; as a rule, active = well fitted curve in the direction sought with a large enough effect; inconclusive = small, poorly fitted or top-dose-only effect, or another doubt; inactive = no such curve, though single readings can be large; an effect the other way counts as inactive or inconclusive. Potency is read from the fitted curve at half-maximal effect.

SMILES	HepG2 tox-1	HT1080 IDH1KD tx	ATXN viability	HT1080NT lethal	TGFb inhibitor	ATXN2 expr inh	TGFb confirm	HepG2 tox-2	CCL64 TGFb inh	COP TGFb inh
O=C(CCC(=O)N1CCN(S(=O)(=O)c2ccc3ccccc3c2)CC1)Nc1cc(Cl)cc(Cl)c1	-22%	-14%	i	-5%	7.1µM*	.	?	-22%	-16%	-9%
NC(=O)c1cc([N+](=O)[O-])c(Cl)cc1NCc1ccccn1	3%	-3%	?	2%	-15%	-36%	.	.	.	.
Cc1cccc(CS(=O)(=O)c2ncc(Cl)c(C(=O)Nc3c(C)cccc3C)n2)c1	10µM*	15µM*	?	?	6.3µM*	-18%	4.6µM*	9.2µM*	4.6µM*	?
Cc1cnc2ccc(I)cc2c1/C=C/c1ccc(N(C)C)cc1	-26%	.	.	.	-2%	.	.	.	.	.
CCC1Nc2ncnc(N3CCc4ccccc4C3)c2N(Cc2ccc(Br)cc2)C1=O (stereo not given)	-11%	?	?	?	13µM*	?	18µM*	18µM*	-81%	28%
CC1(C)Cc2c(cnn2-c2ccccc2)-c2c1c1ccccc1n2CC(O)CBr (stereo not given)	-61%	2%[9.24 µM]	?	?	?	-11%	?	-26%	?	20%
CC(=O)Nc1nc2nc(-c3ccccc3)cc(-c3ccccc3)n2n1	-9%	0%	i	2%	-8%	-3%	.	.	.	.
COc1cc2c(c(OC)c1OC)-c1ccc(SC)c(=O)cc1C(NC=O)CC2 (stereo not given)	-34%	?	?	0.046µM*	-91%	-14%	?	23µM*	?	44%
COc1cccc(CNc2nc3cc(-c4ccc(C)cc4)sc3c(=O)n2C)c1OC	-1%	?	i	-1%	10µM*	-2%	2.6µM*	?	12µM*	3%
CC(C)(C)OC(=O)[C@H](Cc1ccccc1)NC(=O)c1nc[nH]c1C(=O)N[C@@H](Cc1ccccc1)C(=O)OC(C)(C)C	-12%	?	?	-19%	13µM*	?	15µM*	?	?	39%
O=C(Nc1ccc([N+](=O)[O-])cc1)Nc1cnccn1	-51%	-8%	i	-13%	?	-25%	?	?	?	13%
Cc1cccc(NC(=O)Nc2ccc(C#N)cc2)n1	-34%	-3%	i	-7%	2.5µM*	4%	6.5µM*	8.2µM*	4.1µM*	27%
COc1ccccc1-n1cc(CN2CCOc3ccc(CN4C[C@@H](C)O[C@@H](C)C4)cc3C2)cn1	.	.	i	.	.	.	.	.	.	.
COc1cc(Nc2nc(-c3ccccc3)c3cc(C)ccc3n2)cc(OC)c1OC	-15%	?	i	?	11µM*	-11%	18µM*	?	-78%	51%
O=C(CSc1nnc(COc2cccc3cccnc23)o1)N1CCc2ccccc21	-37%	1.3µM*	i	2.2µM*	?	-29%	?	?	-28%	39%
CN(C)CCC(=O)C(Cc1ccccc1)c1ccccc1 (stereo not given)	20µM*	?	i	-39%	7.9µM*	-6%	4.1µM*	15µM*	10µM*	?
CCN(CC)c1ccc(Nc2nc(N3CCOCC3)c3ccccc3n2)cc1	-94%	?	i	11µM*	10µM*	-35%	?	21µM*	?	30%
C[N+]1(C)[C@@H]2C[C@@H](OC(=O)C(O)(c3cccs3)c3cccs3)C[C@H]1[C@@H]1O[C@@H]12	.	.	.	.	.	3%	.	.	.	.
CC(C)Cc1cc(C(=O)Nc2ccc(Br)cc2)no1	-27%	-7%	i	1%	-12%	53%	.	.	.	.
COc1ccc(Nc2nc3ccccc3nc2NS(=O)(=O)c2ccc(NC(C)=O)cc2)cc1	16%	3%	i	-19%	-29%	24%	.	.	.	.
COc1ccccc1N1CCN(CC(=O)Nc2ccc(CN3CCCCC3)cc2)CC1	-18%	-2%	i	2%	-6%	-4%	.	.	.	.
CON=C(C(=O)N[C@@H]1C(=O)N2C(C(=O)O)=C(CSC(=O)c3ccco3)CS[C@H]12)c1csc(N)n1	.	.	.	.	.	2%	.	.	.	.
C[C@]12c3[nH]c4cc(-c5ccco5)ccc4c3CCN1C(=O)[C@@H](CC(=O)NCCc1ccccn1)C[C@@H]2C(=O)N1CCCCC1	-2%	-10%	i	-5%	?	-23%	?	-21%	-27%	32%
COc1cc(OC)c2c(-c3ccccc3)cc(=O)oc2c1C(CCN1CCCCC1)c1ccc2c(c1)OCO2 (stereo not given)	-26%	-14%	?	1%	?	-17%	.	.	.	.
Oc1ccccc1-c1n[nH]c(-c2ccccc2O)n1	-61%	?	?	?	2.8µM*	-19%	?	?	?	4%
Cc1ccc(-c2nnc(-c3ccccc3)c(-c3ccccc3)n2)cc1	-18%	1%	i	8%	3%	0%	.	.	.	.
CC[C@]12c3[nH]c4ccc(Cl)cc4c3CCN1C(=O)[C@@H](CC(=O)NCc1cccc(C(F)(F)F)c1)C[C@@H]2C(=O)N1CCN(C(=O)c2ccco2)CC1	6%	?	28µM*	?	13µM*	?	16µM*	?	10µM*	64%

Screens (PubChem)
